Data published in article PMC7819943, “Rice protein-binding microarrays: a tool to detect cis-acting elements near promoter regions in rice”.
The full ranking holds about 39,000 sequences; the median of “fluorescence intensity (a.u.)” is about 4,300, and the highest 2% start at about 39,000. Shown is part of a subset that was picked to be rich in the highest values.

Molecular target: T1, OsSMF1 (Oryza sativa, UniProt Q6ZLB0 1-436)
T1 sequence: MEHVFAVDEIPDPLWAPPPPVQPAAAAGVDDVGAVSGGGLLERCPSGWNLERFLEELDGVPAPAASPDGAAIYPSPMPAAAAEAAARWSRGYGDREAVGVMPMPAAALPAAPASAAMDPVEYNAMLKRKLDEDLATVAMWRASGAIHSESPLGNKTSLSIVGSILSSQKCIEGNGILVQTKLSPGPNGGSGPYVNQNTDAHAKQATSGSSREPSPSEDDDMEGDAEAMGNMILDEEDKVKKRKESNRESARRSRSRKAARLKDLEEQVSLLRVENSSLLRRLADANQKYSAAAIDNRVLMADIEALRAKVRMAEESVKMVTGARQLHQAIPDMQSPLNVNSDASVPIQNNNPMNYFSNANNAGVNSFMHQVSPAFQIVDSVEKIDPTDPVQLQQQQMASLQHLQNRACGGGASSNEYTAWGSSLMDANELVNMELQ
Test: protein-binding microarray (RPBM); PBS, 2% BSA, 51.3 ng/ul salmon testes DNA, 50 uM zinc acetate, 200 nM TF, 25 C, 1 h; high values mean tight binding
Conditions: protein: recombinant; tags: N-terminal polyhistidine and DsRed monomer fusion (pET32a); chain copies: 2; label: CyDye5-dUTP incorporated in the synthesized complementary strand; 3' TTTTT single-stranded linker to array surface; dsDNA, one strand shown
Method in brief: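 Using Ni–NTA, transcription factors fused N-terminally to polyhistidine and DsRed were purified after expression in E. coli BL21-CodonPlus. These were incubated at 200 nM with a blocked, double-stranded custom Agilent array for 1 h at 25 °C in a buffer containing 50 µM zinc acetate, and the array was washed. The binding signal is per-feature fluorescence intensity (arbitrary units) on an Axon 4000B scanner.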

Sequence	binding signal
AATCGATTCGAAATCCACACCGCTACTACGGCTAATTACGCGGAGTCACCTAGTGCAG	3870 fluorescence intensity (a.u.)
GCTCCTCACCCGCCGTGAACCCAACCCACATCCGCTGACGCGGAGTCACCTAGTGCAG	3300 fluorescence intensity (a.u.)
CTAATGGGACTGCTGCTACCCTATCTTTAGTCCGGGACTACGGAGTCACCTAGTGCAG	3270 fluorescence intensity (a.u.)
TGGAGGCGACGTGGCGGTCGTTGACTCGTTGTGTGCTCGACGGAGTCACCTAGTGCAG	7090 fluorescence intensity (a.u.)
CATTCCTCTCTTTCCCCTCATCCCTATAAATCCAACATTTCGGAGTCACCTAGTGCAG	3440 fluorescence intensity (a.u.)
AAGAAATCTCTTCATAGATCTCCTGATGAAAGAATTTAACCGGAGTCACCTAGTGCAG	3730 fluorescence intensity (a.u.)
TCAGATAGCCACCATGACATGTATCAGTACATGCAGTGATCGGAGTCACCTAGTGCAG	4480 fluorescence intensity (a.u.)
CGCGACACGACACGACACGACACGACGGCACGAGCCCACCCGGAGTCACCTAGTGCAG	4540 fluorescence intensity (a.u.)
ACGATTAATTGTTTAGTAAGCGTGCTGACGTTAAACGAGACGGAGTCACCTAGTGCAG	3690 fluorescence intensity (a.u.)
GATGTTACGCGTGTAATGGTGTGTGCGTGTATATACTTTGCGGAGTCACCTAGTGCAG	7330 fluorescence intensity (a.u.)
TTTCAAAATATTCAGTTTGAGAATATGTAAATCTTATGGGCGGAGTCACCTAGTGCAG	20100 fluorescence intensity (a.u.)
GATCTGTCACTGTATGGAATGATGCAAAGCTGCTGCTGATCGGAGTCACCTAGTGCAG	32000 fluorescence intensity (a.u.)
AATTATGTTTTATAAGACGTTAGCATTTAAACTACAATCCCGGAGTCACCTAGTGCAG	55600 fluorescence intensity (a.u.)
TCTTTTCTAAGTCATGTTAGACCAATAGAGATTTCTCAAACGGAGTCACCTAGTGCAG	27600 fluorescence intensity (a.u.)
TTGATAATTACTCTTACGTCCCTCACCCTATGCTCCTGTGCGGAGTCACCTAGTGCAG	3440 fluorescence intensity (a.u.)
GGCCCCGTCGACGCTGTGCACCAAACACAATAAAGACATGCGGAGTCACCTAGTGCAG	3430 fluorescence intensity (a.u.)
ATAGAAACATAGCGTGACACAACATAACAAACCAATGCAACGGAGTCACCTAGTGCAG	4630 fluorescence intensity (a.u.)
CAACCTTTATCTGAAGTGGCAGGCACGTGGATTAGCAATACGGAGTCACCTAGTGCAG	5790 fluorescence intensity (a.u.)
CCACAAACATGCAAGACCAAATTCAACTTCTACAAGTTGTCGGAGTCACCTAGTGCAG	13900 fluorescence intensity (a.u.)
CGTGTGTAACTTTGGAACCTGCCACGGGAGAGCGAATTCCCGGAGTCACCTAGTGCAG	25500 fluorescence intensity (a.u.)
CTGAAAAGTTGTGTGTGTATGACATGTTGATGTGATGGAACGGAGTCACCTAGTGCAG	5180 fluorescence intensity (a.u.)

Sequence	binding signal
AAATCAGGAAATGAAAAGCTAGGGTTTTAGGTATTGTAATCGGAGTCACCTAGTGCAG	40800 fluorescence intensity (a.u.)
CGCTGCTGCCGTCACAGAAGGTGCTGACATGGCCTGGGGTCGGAGTCACCTAGTGCAG	7520 fluorescence intensity (a.u.)
GGCAGCTTGGTGCGGGAGAGAGGCGGCGGCGAAGGGGAGACGGAGTCACCTAGTGCAG	41900 fluorescence intensity (a.u.)
GTGGCCACTTGCATCAGCCGGCCATGAGTGGAGGGGTAAGCGGAGTCACCTAGTGCAG	49700 fluorescence intensity (a.u.)
CACCCATCTCCTTGCCGGCCTCTCCACCCCGCCTCTTTCGCGGAGTCACCTAGTGCAG	19000 fluorescence intensity (a.u.)
TGGAAAGAATACAGTATGATATGGTCTTATTTTGTCTGCCCGGAGTCACCTAGTGCAG	41200 fluorescence intensity (a.u.)
AAAACGACCGGTTTTGACGTAAATCCACAAGGCGTTATGACGGAGTCACCTAGTGCAG	58400 fluorescence intensity (a.u.)
CTCCAGCAGCTGCTCGCTCGTCATCACCGCGATGCTGCCGCGGAGTCACCTAGTGCAG	3490 fluorescence intensity (a.u.)
GGTTGGTATTAACCGCTGATGGTGAATGCCAACCTCAGAACGGAGTCACCTAGTGCAG	51200 fluorescence intensity (a.u.)
CATAGCCTTTTGCATATGCGTCAAGCGTCTATACGATTCGCGGAGTCACCTAGTGCAG	3900 fluorescence intensity (a.u.)
AATATTCTCTGTCTCGGTGTGGTGTCTCTCCTCTGACGGCCGGAGTCACCTAGTGCAG	4810 fluorescence intensity (a.u.)
CTCCTACATGCACTCCCCTCTACAAAACCACAACCAGCATCGGAGTCACCTAGTGCAG	3600 fluorescence intensity (a.u.)
TAGAGGCAAGCACGACCAATGAGGACATAGGGAATGGTTCCGGAGTCACCTAGTGCAG	9700 fluorescence intensity (a.u.)
GGGAGGAAGAAGAAAGGGAGAGAGAGGGGATGACATGTGGCGGAGTCACCTAGTGCAG	5680 fluorescence intensity (a.u.)
CAGACGGATTATGTAATTTGTTTTATTATTAATTAGTCTACGGAGTCACCTAGTGCAG	3890 fluorescence intensity (a.u.)
CGTCGATGGCGTGCGTGAGAGCCTCCACGCCTTGCTGCCGCGGAGTCACCTAGTGCAG	4660 fluorescence intensity (a.u.)
ATTCAGTGCAGCAGCTGCAGGCCAAGCAGGCAGCACAGCACGGAGTCACCTAGTGCAG	3610 fluorescence intensity (a.u.)
TTCAAATGCCACCTAAACGCCACGTCAACCCCATAGACTACGGAGTCACCTAGTGCAG	15600 fluorescence intensity (a.u.)
TCAATAATGTGTGCGTGACCTGGGCAAGTGGCGGTAGCAACGGAGTCACCTAGTGCAG	3540 fluorescence intensity (a.u.)
ATCCTCAACTCAATCCCGACGAAATCCCCTTCGATTTGAGCGGAGTCACCTAGTGCAG	3290 fluorescence intensity (a.u.)
AGCCTCTTCCATCTCGAGCCAGCTCATATTGATTATCCAACGGAGTCACCTAGTGCAG	4850 fluorescence intensity (a.u.)
